From PubChem BioAssay AID488890 (Southern Research Specialized Biocontainment Screening …, 2010)
Hit rate of the full screen: of about 320,000 compounds, about 1,300 (0.41%) were called active. Inconclusive results (about 3%) are left out. How the calls were made is not given here. The list is a sample of the results. Results with a measured potency or affinity are listed apart. Peptide text beside a SMILES is read from it. * marks the point of attachment. Boc = CC(C)(C)OC(=O)*; OtBu = CC(C)(C)O*

Assay: growth inhibition of non-replicating M. tuberculosis (AID 488890);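 further: plate controls were DMSO cells for no effect and high antibiotic wells for full effect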
Conditions: Mycobacterium tuberculosis non-replicating, at 25 µM, stronger effect = higher value

Going from `COc1cc(OC)cc(C(=O)NNC(=O)C2CCCC2)c1` to `CS(=O)(=O)N1CCCC(C(=O)Nc2ccc(F)c(F)c2)C1` (configuration not stated), the inhibition falls from -10.6% to -12.2%.

Going from `CC(=O)N1CCc2c(sc(NC(=O)C3CC3)c2-c2nc3ccccc3s2)C1` to `CC(C)N1CCc2c(sc(NC(=O)c3nc4ccccc4s3)c2C(N)=O)C1`, the inhibition rises from 12.5% to 77.9%.

Going from `Cc1cccc(N(CC(=O)NC(C)(C)C)C(=O)CS(=O)CC(=O)Nc2ccc(F)cc2)c1` (configuration not stated) to `CN(CC(=O)Nc1ccc(F)c(F)c1)S(=O)(=O)c1cccc2cccnc12`, the inhibition rises from -8.34% to 0.37%.

Compared with `COc1ccc(-c2nnc(SCc3ccc(C(=O)O)cc3)n2N)cc1`, `COc1ccc(-c2cn(-c3ccc(Cl)cc3)c3[n+]2CCCCC3)cc1` is higher in inhibition: -5.97% for the first, 10.6% for the second.

First: COCCSc1nnc(NC(=O)CS(=O)(=O)c2ccccc2)s1
Second: O=C(CS(=O)(=O)c1ccccc1)Nc1ncc([N+](=O)[O-])s1
The inhibition of the first is higher: 2.87% for the first, -8.38% for the second.

First: O=C(CCS(=O)(=O)Cc1ccccc1)Nc1nncs1
Second: Cc1nnc(NC(=O)CCS(=O)(=O)Cc2ccccc2)s1
The inhibition of the first is higher: 60.5% for the first, 57.7% for the second.

First: O=C(Cc1csc(Nc2nc(=S)[nH]c3ccccc23)n1)N1CCN(c2cccc(C(F)(F)F)c2)CC1
Second: CN1CCN(C(=O)COc2ccc3ccccc3c2Br)CC1
The inhibition of the first is lower: -8.89% for the first, 37.4% for the second.

Compared with `CC(=O)N(Cc1ccccc1)Cc1nc2sc(C)c(C)c2c(=O)[nH]1`, `Cc1c(C(=O)O)[nH]c2c1C(=O)CC(c1ccccc1)C2` (configuration not stated) is lower in inhibition: 5.06% for the first, 4.15% for the second.

Compared with `O=C(CN1C(=O)CSc2ccc(S(=O)(=O)N3CCOCC3)cc21)NCCCN1CCCCC1`, `CCn1cc(C(=O)NCC2CCCO2)c(=O)c2cc(S(=O)(=O)N3CCCCCC3)ccc21` (configuration not stated) is higher in inhibition: -5.81% for the first, 4.04% for the second.

First: Cc1ccc(S(=O)(=O)CC(=O)Nc2ccc(Cl)cn2)cc1
Second: COc1ccc(S(=O)(=O)NCc2ccncc2)cc1NC(=O)c1ccc(Cl)cc1
The inhibition of the first is higher: 53.5% for the first, 5.22% for the second.

Going from `COc1ccc([N+](=O)[O-])cc1/C=N/NC(=O)CNC(=O)c1cccc(F)c1` to `NC(=O)N/N=C/c1ccc(-c2ccc([N+](=O)[O-])cc2)o1`, the inhibition rises from 23.1% to 45.3%.

Compared with `CC(C)CCOCc1nc2sc3c(c2c(=O)[nH]1)CCC(C)C3` (configuration not stated), `CSc1nc2sc3c(c2c(=O)[nH]1)CCC(C)C3` (configuration not stated) is lower in inhibition: 27.8% for the first, -4.35% for the second.

Compared with `O=C(CCc1c[nH]c2ccccc12)NCCc1ccc(Cl)cc1`, `O=C(Cc1c[nH]c2ccccc12)NCc1ccc(Cl)cc1` is higher in inhibition: -0.44% for the first, 12.5% for the second.

Compared with `O=C(CCCc1c[nH]c2ccccc12)NCc1ccc2c(c1)OCO2`, `O=C(CCc1c[nH]c2ccccc12)NCc1ccc2c(c1)OCO2` is lower in inhibition: 7.12% for the first, 6.21% for the second.

Compared with `NC(=O)CCc1c[nH]c2ccccc12`, `CC(=O)N[C@@H](Cc1c[nH]c2ccccc12)C(=O)OCc1ccc(C#N)cc1` is higher in inhibition: -20.3% for the first, 5.82% for the second.

Compared with `CCOC(=O)CNC(=O)CSc1ncnc2c1nnn2-c1ccc(F)cc1`, `CCOC(=O)c1csc(NC(=O)c2ccc(OCC)cc2)n1` is lower in inhibition: 71.2% for the first, 19.8% for the second.

Going from `COc1ccc(-c2sccc2C(C)C(=O)O)cc1` (configuration not stated) to `CC(=O)c1csc(COc2ccc(Cl)cc2)n1`, the inhibition rises from 1.98% to 38.9%.

Going from `CCOc1ccc(S(=O)(=O)NCCC(=O)N2CCN(c3ccccc3O)CC2)cc1` to `CCN(CC)S(=O)(=O)c1ccc(N2CCOCC2)c(NS(=O)(=O)c2ccc(OC)cc2)c1`, the inhibition falls from 0.02% to -8.38%.

Compared with `Cc1cc(C)nc(NS(=O)(=O)c2ccc(NC(=O)c3ccc(S(=O)(=O)N4CCOCC4)cc3)cc2)n1`, `Cc1ccc(S(=O)(=O)N2CCOCC2)cc1C(=O)OCC(=O)N(Cc1ccccc1)C(C)C` is lower in inhibition: 14.6% for the first, 0.48% for the second.

First: CCOCC(=O)Nc1nnc(COC)s1
Second: CCOC(=O)c1csc(NC(C)=O)n1
The inhibition of the first is higher: 9.42% for the first, -1.23% for the second.

Going from `CC(=O)c1ccc(N2CCN(S(=O)(=O)c3cc4[nH]c(=O)c(=O)[nH]c4cc3C)CC2)cc1` to `Cc1ccc(OCC(O)Cn2c(N3CCOCC3)nc3c2c(=O)[nH]c(=O)n3C)cc1` (configuration not stated), the inhibition rises from -6.88% to 14.4%.

Compared with `NC(=S)N/N=C/c1ccc(-c2ccc([N+](=O)[O-])cc2)o1`, `Cc1nnc(N/N=C\c2ccc(-c3ccccc3[N+](=O)[O-])o2)n1N` is higher in inhibition: 63.3% for the first, 63.6% for the second.

First: CC1CCN(c2ccc(/C=N/n3nnnc3N)cc2[N+](=O)[O-])CC1
Second: Cc1nnc(N/N=C/c2cc([N+](=O)[O-])c(N3CCC(C)CC3)cc2N2CCC(C)CC2)n1N
The inhibition of the first is lower: 6.33% for the first, 37.3% for the second.

First: Cc1nnc(N/N=C/c2c(Cl)cccc2Cl)n1N
Second: CCOc1cc(/C=N/Nc2nnc(C)n2N)ccc1O
The inhibition of the first is higher: 18.3% for the first, 2.89% for the second.

Going from `CC(C)(C)c1nnc(N/N=C/c2ccc(Br)cc2)n(N)c1=O` to `COc1ccc(/C=N/Nc2nnc(C)n2N)cc1OC`, the inhibition falls from 12% to -3.85%.

Going from `COc1ccc(N(CC(=O)NCCc2ccccc2)C(=O)CCC(=O)Nc2ccccn2)cc1` to `COc1ccc(CNC(=O)CCCc2ccccc2)cc1`, the inhibition rises from -3.83% to 1.45%.

First: CC(C)N(CCNC(=O)c1ccc(CS(=O)(=O)c2c(Cl)cccc2Cl)o1)Cc1ccccc1
Second: CCCNC(=O)C(Cc1ccccc1)NC(=O)c1ccc(-c2ccccc2)cc1 (configuration not stated)
The inhibition of the first is higher: 15.8% for the first, 4% for the second.

Going from `O=C(CNC(=O)c1cccs1)NCC(=O)OCc1ccc(Cl)cc1` to `Cc1cc(C)c(C)c(C(=O)COC(=O)CNC(=O)CNC(=O)c2ccco2)c1C`, the inhibition falls from 15.7% to 6.12%.

First: CCc1nc(NC(C)C)c2oc3ccccc3c2n1
Second: Nc1nonc1-c1noc(COc2ccccc2Cl)n1
The inhibition of the first is higher: 8.44% for the first, 5.72% for the second.

First: Cc1nnc(N/N=C\c2ccc(-c3cccc(C(=O)O)c3)o2)n1N
Second: Cc1cc(Cl)ccc1N1C(=O)CC(NNC(=O)c2cccnc2)C1=O (configuration not stated)
The inhibition of the first is higher: 12.4% for the first, 5.86% for the second.

Compared with `CCOc1cc2c(cc1OCC)C(c1ccc(F)cc1)NCC2` (configuration not stated), `O=C(COc1ccc(F)cc1Br)NCc1ccccn1` is higher in inhibition: 19.2% for the first, 28.1% for the second.

Going from `CC(CNC(=O)c1ccc(OC2CCN(Cc3ccccn3)CC2)cc1)Oc1cccnc1` (configuration not stated) to `COC(=O)c1ccc(OC(=O)c2ccccn2)cc1`, the inhibition rises from 0.447% to 42%.

Going from `COc1ccc(CCNC(=O)CCCc2ccccc2)cc1OC` to `O=C(COC(=O)c1cccnc1Cl)NCCCc1ccccc1`, the inhibition rises from 26.3% to 27.7%.

Going from `O=C(COC(=O)c1ccccn1)Nc1c(Cl)cccc1Cl` to `O=C(COC(=O)c1ccccn1)Nc1ccccc1Cl`, the inhibition falls from 8.09% to 3.22%.

First: COC(=O)c1ccc(COC(=O)c2cnccn2)cc1
Second: O=C(OCc1ccc(Cl)c(Cl)c1)c1cnccn1
The inhibition of the first is higher: 55.1% for the first, 4.21% for the second.

First: O=C(OCc1c(Cl)cccc1Cl)c1cccnc1Cl
Second: O=C(OCc1c(Cl)cccc1Cl)c1cnccn1
The inhibition of the first is higher: 33.3% for the first, 17.6% for the second.

First: N#Cc1ccc(COC(=O)c2ccccn2)cc1
Second: CC(=O)c1csc(COc2ccccc2)n1
The inhibition of the first is higher: 55.2% for the first, -0.92% for the second.

First: O=C(c1cccs1)N1CCN(C2CCCCC2)CC1
Second: CCS(=O)(=O)N1CCC(NC(=O)C2CCCCC2)CC1
The inhibition of the first is higher: 14.6% for the first, -9.82% for the second.

Compared with `O=C(CSc1nnc(CNC(=O)c2ccccc2F)o1)NCC1CCCO1` (configuration not stated), `N#CC1(NC(=O)CSc2nnc(-c3ccccc3F)n2N)CCCCC1` is lower in inhibition: 4.55% for the first, -6.24% for the second.

First: CN(C)/C=N/c1cc(=O)[nH]c(=O)n1CC1CC1
Second: CCOC(=O)C1=C(N)OC2=C(C(=O)CC(C)(C)C2)C1c1ccc(C)s1 (configuration not stated)
The inhibition of the first is lower: -0.07% for the first, 64.3% for the second.

Going from `O=C(Oc1c(Br)cc(Br)c2cccnc12)N1CCCCC1` to `O=C(Oc1c(Cl)cc(Cl)c2cccnc12)N1CCCCC1`, the inhibition falls from 43.3% to 22.4%.

First: O=C(COc1ccc2ccccc2c1Br)N1CCCCC1
Second: O=C(c1ccc(N2CC3CC(C2)c2cccc(=O)n2C3)c([N+](=O)[O-])c1)N1CCCC1 (configuration not stated)
The inhibition of the first is higher: 76.2% for the first, -6.65% for the second.

Going from `O=C(COc1ccccc1F)Nc1c2c(nn1-c1ccccc1)CS(=O)(=O)C2` to `COc1ccccc1C(=O)Nc1c2c(nn1-c1cccc(C)c1C)CS(=O)(=O)C2`, the inhibition falls from 16.8% to 2.28%.

Going from `COc1cccc(/C=N/N2CCN(c3ccccc3OC)CC2)c1` to `C#CCOc1ccc2c(c1)c(C(C)=O)c(C)n2Cc1ccccc1`, the inhibition falls from 2.17% to -5.53%.

Compared with `CCCCC[C@@H]1C=C(C(=O)O)[C@H](c2ccc3c(c2)OCO3)N1S(=O)(=O)c1ccc(C)cc1`, `CCOC(=O)COc1ccc2c(c1)c(C(C)=O)c(C)n2-c1ccccc1` is lower in inhibition: 27.2% for the first, 19.1% for the second.

First: COC(=O)C1ON2OC(C(=O)OC)C(C(=O)OC)C2C1CC(C)=O (configuration not stated)
Second: CC(NC(=O)C(CC(=O)OC(C)(C)C)NC(=O)OC(C)(C)C)C(N)=O (configuration not stated) (Boc-Asp(OtBu)-Ala-NH2; configuration not given here)
The inhibition of the first is lower: -1.62% for the first, -0.24% for the second.

First: Cc1ccc(-c2nnc(C)c(N3CC(C)OC(C)C3)n2)cc1 (configuration not stated)
Second: Cc1ccc(-c2nnc(C)c(N3CCOCC3)n2)cc1
The inhibition of the first is lower: 2.5% for the first, 7.79% for the second.

First: COc1ncccc1-c1nnn(-c2ccccc2Br)n1
Second: Cc1onc(-c2ccc(Cl)cc2Cl)c1-c1csc(COc2ccccc2)n1
The inhibition of the first is higher: 3.8% for the first, -7.56% for the second.

First: Cc1oc2c(c(=O)c1C)C(=O)CC(c1ccccc1)C2 (configuration not stated)
Second: O=C(C1=NN[C@@H]2C(=O)N(Cc3ccccc3)C(=O)[C@H]12)c1ccc(F)cc1
The inhibition of the first is lower: -6.93% for the first, 5.43% for the second.

Compared with `CCOC(=O)c1csc(NC(=O)COc2ccc(Cl)cc2Cl)n1`, `CCOC(=O)c1csc(-c2ccc(OC)c(OC)c2)n1` is lower in inhibition: 80.3% for the first, 32.3% for the second.

First: CC(C)NC(=O)NNC(=O)c1cc(COc2cc(Cl)cc(Cl)c2)on1
Second: CCC(=O)NNC(=O)c1cc(COc2cc(Cl)cc(Cl)c2)on1
The inhibition of the first is lower: 31.8% for the first, 40% for the second.

First: Cc1onc(-c2ccccc2)c1-c1csc(COc2ccccc2)n1
Second: Cc1onc(C(=O)NN)c1-c1csc(COc2ccc(Cl)cc2)n1
The inhibition of the first is higher: 33.1% for the first, 13.2% for the second.

First: CCOC(=O)c1csc(N)n1
Second: CCOC(=O)c1ccccc1-c1csc(N)n1
The inhibition of the first is lower: -4.96% for the first, 6.53% for the second.

Compared with `COc1ccc(OC)c(Nc2nc(N)nc(CSc3nnc(N)s3)n2)c1`, `COc1ccc(CN(CC2CCC(C(=O)O)CC2)C(=S)Nc2cc(Cl)ccc2OC)cc1` (configuration not stated) is higher in inhibition: -6.45% for the first, 2.05% for the second.

Going from `O=C(CCN1C(=O)C2CC=CCC2C1=O)NC1CCCCC1` (configuration not stated) to `CC(C)c1ccc(NC2CCCN(C(=O)c3ccc(Cn4cnnn4)cc3)C2)cc1` (configuration not stated), the inhibition rises from -1.44% to 10.9%.

First: N#CCP(=S)(c1ccccc1)c1ccccc1
Second: Nn1c(SCC(=O)Nc2ccc3c(c2)OCCO3)nncc1=O
The inhibition of the first is higher: 24.1% for the first, -11.2% for the second.
